# Data as given in the supplement of paper PMC10037445.
# The full ranking holds about 2,900 compounds; the median of “NF-kB SEAP reporter activity, fold change vs agonist alone” is about 0.99, and the highest 2% start at about 2.6. The full list was thinned out, with the highest values kept by preference.
# Assays:
# [1] = system: RAW-Dual; assay: NF-kB SEAP reporter activity, fold change vs agonist alone; cytotoxicity flag (confluency mask): not cytotoxic; higher = enhanced NF-kB activity
# How it was run: (§1)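 After 50 nL of library stock was delivered by pin tool to RAW-Dual macrophages (50,000 cells/well, DMEM, 384-well plates), a PRR agonist was added 1 h later and the plates were kept at 37 °C, 5% CO2. Twenty hours later, IRF was read from supernatant by QuantiLuc luminescence and NF-κB by QuantiBlue absorbance at 620 nm. Reporter activity is stated as fold change over agonist-alone wells. Wells with IncuCyte confluency under 70% of agonist controls in both mask sets were counted as cytotoxic.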
# [2] = system: RAW-Dual; assay: NF-kB SEAP reporter activity, fold change vs agonist alone; higher = enhanced NF-kB activity
# How it was run: as §1
# [3] = system: RAW-Dual; assay: NF-kB SEAP reporter activity, fold change vs agonist alone; cytotoxicity flag (confluency mask): cytotoxic (confluency <70% of control); higher = enhanced NF-kB activity
# How it was run: as §1
# [4] = agonist: ODN 1826 (TLR9) 0.5 ug/mL
# [5] = agonist: Pam2CSK4 (TLR2/6) 0.1 ug/mL
# [6] = agonist: Pam3CSK4 (TLR2/1) 0.1 ug/mL
# [7] = library stock concentration (final ~1000-fold dilution): 10 mM, cytotoxicity flag (confluency mask): not cytotoxic, agonist: MPLA (TLR4) […]
# [8] = library stock concentration (final ~1000-fold dilution): 10 mM, cytotoxicity flag (confluency mask): not cytotoxic, agonist: Imiquimod (TLR7) […]
compound,measurement,setting,value
CC1(C)SC2C(NC(=O)C(N)c3ccccc3)C(=O)N2C1C(=O)OCOC(=O)C1N2C(=O)CC2S(=O)(=O)C1(C)C (configuration not stated) (library stock concentration (final ~1000-fold dilution): 10 mM),NF-kB SEAP reporter activity,[1]; agonist: LPS (TLR4) 0.1 ug/mL,1.06
same,NF-kB SEAP reporter activity,[1]; [4],0.886
same,NF-kB SEAP reporter activity,[1]; [5],1.16
same,NF-kB SEAP reporter activity,[1]; [6],0.993
CC1(C)SC2C(NC(=O)C(N)c3ccccc3)C(=O)N2C1C(=O)OCOC(=O)C1N2C(=O)CC2S(=O)(=O)C1(C)C (configuration not stated),NF-kB SEAP reporter activity,[2]; [7],1.07
Cc1nc(-c2cn3c(n2)-c2ccc(-c4cnn(C(C)(C)C(N)=O)c4)cc2OCC3)n(C(C)C)n1 (library stock concentration (final ~1000-fold dilution): 10 mM),NF-kB SEAP reporter activity,[1]; agonist: LPS (TLR4) 0.1 ug/mL,2.74
same,NF-kB SEAP reporter activity,[1]; [4],1.31
same,NF-kB SEAP reporter activity,[1]; [5],0.996
same,NF-kB SEAP reporter activity,[1]; [6],1.15
CC(Oc1ccc2c(c1)OCCn1cc(-c3ncnn3C(C)C)nc1-2)C(N)=O (configuration not stated),NF-kB SEAP reporter activity,[2]; [8],0.585
same,NF-kB SEAP reporter activity,[2]; [7],1.4
CC(Oc1ccc2c(c1)OCCn1cc(-c3ncnn3C(C)C)nc1-2)C(N)=O (configuration not stated) (library stock concentration (final ~1000-fold dilution): 10 mM),NF-kB SEAP reporter activity,[1]; agonist: LPS (TLR4) 0.1 ug/mL,2.07
same,NF-kB SEAP reporter activity,[1]; [4],1.1
same,NF-kB SEAP reporter activity,[1]; [5],0.894
same,NF-kB SEAP reporter activity,[1]; [6],1.41
Cc1nc(-c2cn3c(n2)-c2ccc(-c4cnn(C(C)(C)C(N)=O)c4)cc2OCC3)n(C(C)C)n1,NF-kB SEAP reporter activity,[2]; [8],0.619
same,NF-kB SEAP reporter activity,[2]; [7],1.84
OCC1OC(c2ccc(F)c(Cc3cc4ccccc4s3)c2)C(O)C(O)C1O (configuration not stated) (library stock concentration (final ~1000-fold dilution): 10 mM),NF-kB SEAP reporter activity,[1]; agonist: LPS (TLR4) 0.1 ug/mL,1.07
same,NF-kB SEAP reporter activity,[1]; [4],0.948
same,NF-kB SEAP reporter activity,[1]; [5],1.15
same,NF-kB SEAP reporter activity,[1]; [6],1.17
OCC1OC(c2ccc(F)c(Cc3cc4ccccc4s3)c2)C(O)C(O)C1O (configuration not stated),NF-kB SEAP reporter activity,[2]; [8],1.06
same,NF-kB SEAP reporter activity,[2]; [7],1.04
Nc1ccn(C2CSC(CO)O2)c(=O)n1 (configuration not stated) (library stock concentration (final ~1000-fold dilution): 10 mM),NF-kB SEAP reporter activity,[1]; agonist: LPS (TLR4) 0.1 ug/mL,0.862
same,NF-kB SEAP reporter activity,[1]; [4],1.03
same,NF-kB SEAP reporter activity,[1]; [5],0.999
same,NF-kB SEAP reporter activity,[1]; [6],1.11
Nc1ccn(C2CSC(CO)O2)c(=O)n1 (configuration not stated),NF-kB SEAP reporter activity,[2]; [8],0.893
same,NF-kB SEAP reporter activity,[2]; [7],1.04
COC1CCC(N2C(=O)CNc3ncc(-c4ccc(C(C)(C)O)nc4)nc32)CC1 (configuration not stated) (library stock concentration (final ~1000-fold dilution): 10 mM),NF-kB SEAP reporter activity,[1]; agonist: LPS (TLR4) 0.1 ug/mL,0.463
same,NF-kB SEAP reporter activity,[1]; [4],0.349
same,NF-kB SEAP reporter activity,[1]; [5],0.719
same,NF-kB SEAP reporter activity,[1]; [6],0.458
COC1CCC(N2C(=O)CNc3ncc(-c4ccc(C(C)(C)O)nc4)nc32)CC1 (configuration not stated),NF-kB SEAP reporter activity,[2]; [8],0.711
same,NF-kB SEAP reporter activity,[2]; [7],0.53
CC(NC(=O)C(=O)Nc1ccccc1C(C)(C)C)C(=O)NC(CC(=O)O)C(=O)COc1c(F)c(F)cc(F)c1F (configuration not stated),NF-kB SEAP reporter activity,[2]; [8],1.15
same,NF-kB SEAP reporter activity,[2]; [7],0.848
CC(NC(=O)C(=O)Nc1ccccc1C(C)(C)C)C(=O)NC(CC(=O)O)C(=O)COc1c(F)c(F)cc(F)c1F (configuration not stated) (library stock concentration (final ~1000-fold dilution): 10 mM),NF-kB SEAP reporter activity,[1]; agonist: LPS (TLR4) 0.1 ug/mL,0.607
same,NF-kB SEAP reporter activity,[1]; [4],1.25
same,NF-kB SEAP reporter activity,[1]; [5],0.912
same,NF-kB SEAP reporter activity,[1]; [6],1.17
CCOC(=O)Nc1cc(-c2ccc(C)c(NS(C)(=O)=O)c2)nn2c(C)nnc12 (library stock concentration (final ~1000-fold dilution): 10 mM),NF-kB SEAP reporter activity,[1]; agonist: LPS (TLR4) 0.1 ug/mL,3.81
same,NF-kB SEAP reporter activity,[1]; [4],1.93
same,NF-kB SEAP reporter activity,[1]; [5],0.828
same,NF-kB SEAP reporter activity,[1]; [6],1.44
CCOC(=O)Nc1cc(-c2ccc(C)c(NS(C)(=O)=O)c2)nn2c(C)nnc12,NF-kB SEAP reporter activity,[2]; [8],1.43
same,NF-kB SEAP reporter activity,[2]; [7],2.52
CCOC(=O)C1=CC(OC(CC)CC)C(NC(C)=O)C(N)C1 (configuration not stated),NF-kB SEAP reporter activity,"[2]; library stock concentration (final ~1000-fold dilution): 2 mM, cytotoxicity flag (confluency mask): not cytotoxic, agonist: Imiquimod (TLR7) […]",0.848
same,NF-kB SEAP reporter activity,"[2]; library stock concentration (final ~1000-fold dilution): 2 mM, cytotoxicity flag (confluency mask): not cytotoxic, agonist: MPLA (TLR4) […]",1.03
CCOC(=O)C1=CC(OC(CC)CC)C(NC(C)=O)C(N)C1 (configuration not stated) (library stock concentration (final ~1000-fold dilution): 2 mM),NF-kB SEAP reporter activity,[1]; agonist: LPS (TLR4) 0.1 ug/mL,1.17
same,NF-kB SEAP reporter activity,[1]; [4],1.08
same,NF-kB SEAP reporter activity,[1]; [5],1.16
same,NF-kB SEAP reporter activity,[1]; [6],1.11
N#Cc1cnc(Nc2cc(NCC3CNCCO3)c(C(F)(F)F)cn2)cn1 (configuration not stated) (library stock concentration (final ~1000-fold dilution): 10 mM),NF-kB SEAP reporter activity,[1]; agonist: LPS (TLR4) 0.1 ug/mL,1.37
same,NF-kB SEAP reporter activity,[1]; [4],1.25
same,NF-kB SEAP reporter activity,[1]; [5],1.34
same,NF-kB SEAP reporter activity,[1]; [6],1.5
N#Cc1cnc(Nc2cc(NCC3CNCCO3)c(C(F)(F)F)cn2)cn1 (configuration not stated),NF-kB SEAP reporter activity,[2]; [8],1.66
same,NF-kB SEAP reporter activity,[2]; [7],0.936
CS(=O)c1ccc(-c2nc(-c3ccc(F)cc3)c(-c3ccncc3)[nH]2)cc1 (configuration not stated) (library stock concentration (final ~1000-fold dilution): 10 mM),NF-kB SEAP reporter activity,[1]; agonist: LPS (TLR4) 0.1 ug/mL,2.27
same,NF-kB SEAP reporter activity,[1]; [4],0.762
same,NF-kB SEAP reporter activity,[1]; [5],0.716
same,NF-kB SEAP reporter activity,[1]; [6],1.02
COc1ccc2cc(-c3[nH]c(-c4ccc(S(C)=O)cc4)nc3-c3ccncc3)ccc2c1 (configuration not stated) (library stock concentration (final ~1000-fold dilution): 10 mM),NF-kB SEAP reporter activity,[1]; agonist: LPS (TLR4) 0.1 ug/mL,3.42
same,NF-kB SEAP reporter activity,[1]; [4],2.22
same,NF-kB SEAP reporter activity,[1]; [5],1.74
same,NF-kB SEAP reporter activity,[1]; [6],2.04
CS(=O)c1ccc(-c2nc(-c3ccc(F)cc3)c(-c3ccncc3)[nH]2)cc1 (configuration not stated),NF-kB SEAP reporter activity,[2]; [8],1.52
same,NF-kB SEAP reporter activity,[2]; [7],1.61
COc1ccc2cc(-c3[nH]c(-c4ccc(S(C)=O)cc4)nc3-c3ccncc3)ccc2c1 (configuration not stated),NF-kB SEAP reporter activity,[2]; [8],1.81
same,NF-kB SEAP reporter activity,[2]; [7],2.57
CCS(=O)(=O)N1CCN(c2ccc(Nc3ncc(C(N)=O)c(NC4CC4)n3)cc2)CC1.Cl (library stock concentration (final ~1000-fold dilution): 10 mM),NF-kB SEAP reporter activity,[3]; agonist: LPS (TLR4) 0.1 ug/mL,0.273
same,NF-kB SEAP reporter activity,[3]; [4],0.218
same,NF-kB SEAP reporter activity,[3]; [5],0.0746
same,NF-kB SEAP reporter activity,[3]; [6],0.121
CCS(=O)(=O)N1CCN(c2ccc(Nc3ncc(C(N)=O)c(NC4CC4)n3)cc2)CC1.Cl,NF-kB SEAP reporter activity,"[2]; library stock concentration (final ~1000-fold dilution): 10 mM, cytotoxicity flag (confluency mask): cytotoxic (confluency <70% of control), agonist: Imiquimod (TLR7) […]",0.23
same,NF-kB SEAP reporter activity,"[2]; library stock concentration (final ~1000-fold dilution): 10 mM, cytotoxicity flag (confluency mask): cytotoxic (confluency <70% of control), agonist: MPLA (TLR4) […]",0.398
